Measured values: PMC4336329 (PLoS ONE, 2015)
The whole screen tested about 310,000 compounds, of which about 14,000 (4.5%) showed an effect of 50% or more. Effects have a minus sign here. The list comes from a sample in which strong results are over-represented; it also holds similar structures and randomly drawn compounds.

biological target: human ether-à-go-go-related gene (hERG) potassium channel (human, UniProt Q12809); experiment: primary screen, population patch clamp on CHO cells stably expressing hERG; higher = less effect of the substance
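Further: peak tail current of the secondary pulse compared with the same well before compound.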

Sequence of human ether-à-go-go-related gene (hERG) potassium channel (Q12809 whole entry, looked up): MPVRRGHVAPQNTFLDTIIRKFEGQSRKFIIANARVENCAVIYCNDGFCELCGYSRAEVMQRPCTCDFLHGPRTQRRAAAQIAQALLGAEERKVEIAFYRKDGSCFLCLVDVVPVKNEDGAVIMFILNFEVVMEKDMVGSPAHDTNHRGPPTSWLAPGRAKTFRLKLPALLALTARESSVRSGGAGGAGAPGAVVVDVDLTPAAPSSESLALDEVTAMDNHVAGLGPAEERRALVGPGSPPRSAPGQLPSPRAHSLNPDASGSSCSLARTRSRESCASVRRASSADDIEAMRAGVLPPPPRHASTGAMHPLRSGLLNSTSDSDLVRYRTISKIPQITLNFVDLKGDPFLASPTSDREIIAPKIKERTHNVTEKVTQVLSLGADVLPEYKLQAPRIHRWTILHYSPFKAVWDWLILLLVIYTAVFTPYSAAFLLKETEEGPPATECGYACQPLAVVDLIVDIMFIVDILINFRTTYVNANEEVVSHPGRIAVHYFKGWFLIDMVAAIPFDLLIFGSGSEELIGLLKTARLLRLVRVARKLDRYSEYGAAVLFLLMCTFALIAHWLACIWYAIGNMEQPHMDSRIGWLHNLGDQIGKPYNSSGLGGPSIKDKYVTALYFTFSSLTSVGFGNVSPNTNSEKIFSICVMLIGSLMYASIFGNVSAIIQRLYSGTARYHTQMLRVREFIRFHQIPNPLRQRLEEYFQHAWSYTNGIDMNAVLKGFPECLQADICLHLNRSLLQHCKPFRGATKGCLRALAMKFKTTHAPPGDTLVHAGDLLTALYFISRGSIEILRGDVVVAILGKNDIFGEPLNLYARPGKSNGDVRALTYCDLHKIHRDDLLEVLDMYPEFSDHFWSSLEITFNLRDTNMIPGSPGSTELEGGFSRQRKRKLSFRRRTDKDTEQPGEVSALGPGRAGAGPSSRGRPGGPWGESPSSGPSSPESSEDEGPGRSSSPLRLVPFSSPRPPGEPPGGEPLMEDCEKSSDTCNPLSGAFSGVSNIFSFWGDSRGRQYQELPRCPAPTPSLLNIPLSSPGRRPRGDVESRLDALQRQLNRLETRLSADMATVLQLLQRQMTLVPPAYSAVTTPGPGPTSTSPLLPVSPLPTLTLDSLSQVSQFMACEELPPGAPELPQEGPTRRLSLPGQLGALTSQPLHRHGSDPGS

Structure (SMILES)	hERG current change (%, negative = inhibition) at 10uM [%]
COc1ccc(Cl)cc1NC(=O)CN1CCN(S(=O)(=O)N2CCCCC2)CC1	-9.48
Cc1ccc(C(=O)Nc2ccc(Cl)cc2C(=O)c2ccccc2)cc1	17.1
CCC(Sc1nc2ccccc2o1)C(=O)Nc1nnc(C)s1 (centres unmarked)	-12.4
C#CCOC(=O)CCCNc1ccc([N+](=O)[O-])cc1[N+](=O)[O-]	-51.1
CCCc1ccc(-c2cc(C(=O)NC3=NCCS3)c3ccccc3n2)cc1	-2.06
COC(=O)c1sccc1NC(=S)N1CCCC(C)C1 (centres unmarked)	14.6
CC1CCN(S(=O)(=O)c2ccc(NC(=O)CSc3ncccc3C(=O)O)cc2)CC1	7.31
O=C(CCCN1C(=O)c2ccccc2C1=O)NCc1ccco1	6.15
CCOC(=O)c1cnn2c(N)c(C#N)cnc12	13.9
Cc1ccc(-c2nc(CN(C)C)cc(CN(C)C)c2O)cc1.Cl	-14.6
CC(=O)c1ccc(OCC(O)CN2CCN(Cc3ccc4c(c3)OCO4)CC2)cc1 (centres unmarked)	-34.8
CCCn1cc(C(=O)OCC)c(=O)c2cc(F)c(F)cc21	2.11
CCC1(C)Cc2c(sc3nnn(CC(=O)Nc4ccccc4)c(=O)c23)CO1 (centres unmarked)	-27.3
CCOc1ccc(CN2CCN(Cc3[nH]c4ccc(OC)cc4c3C)CC2CCO)cc1 (centres unmarked)	-77.9
O=S(=O)(/N=C(/Nc1ccc(F)cc1F)c1ccccc1)c1ccc(Br)cc1	12.3
COCCCn1c(C(=O)NCCN2CCOCC2)cc2c(=O)n3cccc(C)c3nc21	-9.21
O=C1CC2(CCCCC2)Oc2ccccc21	14.4
COc1cc(/C=C2/N=C(C3CCCCC3)OC2=O)cc(OC)c1OC	-17.5
Cc1ccc2nc3c(c(C(=O)OC4CCOC4=O)c2c1)CCCC3 (centres unmarked)	-0.191
CC(C(=O)NCC(=O)Nc1ccc(F)c(F)c1F)N1CCN(c2ccc(O)cc2)CC1 (centres unmarked)	-6.1
CC(Oc1ccc(F)cc1)C(=O)Nc1cc(S(=O)(=O)N2CCOCC2)ccc1N1CCCCC1 (centres unmarked)	6.32
CN(c1ccc(OCC(=O)N2CCOCC2)cc1)S(=O)(=O)c1ccc(F)cc1	-9.15

Structure (SMILES)	hERG current change (%, negative = inhibition) at 10uM [%]
O=C(NCCCN1CCOCC1)c1cccc(S(=O)(=O)Nc2ccc(F)cc2)c1	-23.3
COc1ccc2c(c1)cc1n2CCN=C1NCCO.Cl	-10.2
CCn1cc(C(=O)N2CCN(c3ccccn3)CC2)c2cc(OC)c(OC)cc2c1=O	-14.4
CCc1ccc(N(CC(=O)NCc2cccnc2)S(=O)(=O)c2ccccc2)cc1	-27
CCCC(=O)Nc1sc2c(c1C#N)CCCCC2	-50.6
CN(C)CC/C=C1\c2cc(Cl)ccc2Sc2cc(F)c(F)cc21.Cl	1.25
COc1cc(CNC(=O)CCn2nc(C)c3c(C)n(-c4ccccc4)nc3c2=O)cc(OC)c1OC	12
Cc1cc[n+](CC(=O)c2ccc(NC(=O)c3ccccc3)cc2)c2ccccc12.[Br-]	7.1
Cc1cc(NCC(C)C)n2ncnc2n1	14
COc1ccc(/C(N)=N/OC(=O)c2ccc([N+](=O)[O-])c(C)c2)cc1OC	-16.5
O=C(c1cc2nc(-c3ccco3)cc(C(F)(F)F)n2n1)N1CCN(c2ccc(F)cc2)CC1	-34.5
COc1ccc(/C=N/Nc2ncnc3sc(C)c(C)c23)cc1	-8.19
CCOC(=O)/C=C/C(=O)OCC(=O)N1CCN(C(=O)c2ccco2)CC1	9.59
Cc1sc2ncnc(N3CCN(C(=O)c4ccco4)CC3)c2c1C	-61.8
CCN(CC)CCNC(=O)c1ccc(NC(=O)c2c(F)cccc2Cl)cc1	-12.4
CCN(CC(=O)NCc1cccs1)C(=O)COc1cccc(C(F)(F)F)c1	-38.2
CCOC(=O)C1CCCN(C(=O)C(=O)Nc2ccc3nc4n(c(=O)c3c2)CCCCC4)C1 (centres unmarked)	-1.21
COc1ccc(-c2cn(CCN)c(-c3ccncc3)n2)cc1	5.87
COc1ccc(-[n+]2c(-c3ccccc3)cc(-c3ccc(C)cc3)cc2-c2ccccc2)cc1.[O-][Cl+3]([O-])([O-])[O-]	-77.7
COc1ccc(/C=N/NC(=O)CCN2CCN(c3ccccc3)CC2)c(OC)c1OC	-3.73
CC(=O)Nc1ccc(C(=O)N/N=C/c2ccccc2OCc2ccccc2)cc1	29.2
COc1ccc(/C=C(/NC(=O)c2ccccc2)C(=O)NC(Cc2c[nH]c3ccccc23)C(=O)O)cc1 (centres unmarked)	14.5

Structure (SMILES)	hERG current change (%, negative = inhibition) at 10uM [%]
O=C1CCCc2c1nc(-c1ccco1)n2O	12.1
Cc1cccn2c(=O)c3cc(S(=O)(=O)c4ccccc4)c(=N)n(Cc4ccc(F)cc4)c3nc12	24.7
Cc1cc(C(=O)Nc2nccs2)c2cc(F)ccc2n1	7.7
COc1ccc(OCc2csc(N)n2)cc1	39.4
Cc1ccc(OCCCNC2CCCC2)cc1	-0.454
CCn1c(Cc2ccccc2)nnc1SCC(=O)Nc1nc(C)c(C)s1	9.3
O=C(NCc1ccccn1)C1CCC(=O)N(Cc2ccc(Cl)cc2)C1 (centres unmarked)	18.7
CCN(Cc1ccccc1)C(=O)c1c(-c2ccccc2Cl)noc1C	-9.34
COc1ccccc1N1CCN(c2cc(N3CCCC3)nc(C)n2)CC1	-65.3
COc1ccc(OC)c(CN2CCN(S(=O)(=O)c3ccccc3)CC2)c1	-79.2
COc1ccc(S(=O)(=O)N2CCCCC2)cc1NC(=O)c1cccs1	32.3
CCOC(=O)c1c(-n2c(C)cc(/C=C3/C(=O)NC(=O)N(CC)C3=O)c2C)sc2c1CCCC2	2.36
CCCc1cc(C(=O)N2CCCC(N3CCN(c4ccc(F)cc4)CC3)C2)no1 (centres unmarked)	-73
COc1ccc(/C=C/C(=O)N(C)C2CCS(=O)(=O)C2)cc1OC (centres unmarked)	2.01
CCc1cc(=O)oc2cc(C)cc(OCC(=O)NCc3ccncc3)c12	-54.8
COc1cc2c(cc1OC)CN(C(=O)CCNS(=O)(=O)c1ccc(Br)cc1)CC2	-36.8
Cl.OC1(c2ccc(F)cc2)CCN(Cc2ccccc2)C1 (centres unmarked)	-15.1
O=C(COc1ccccc1)Nc1cccc(-c2nc3ccccc3[nH]2)c1	-67
CCc1cc2c(CN3CCN(Cc4ccccc4)CC3)cc(=O)oc2cc1O	-35.5
O=c1cc(CNc2cc(C(F)(F)F)cc(C(F)(F)F)c2)nc2sccn12	-6.36
O=C(Nc1ccccc1)NC(Cc1ccc(O)cc1)C(=O)O (centres unmarked)	17.4
CC(=O)c1cccc(S(=O)(=O)N2CCC(n3nnc4cc(F)ccc43)CC2)c1	-63.7

Structure (SMILES)	hERG current change (%, negative = inhibition) at 10uM [%]
COc1ccc(N(C(=O)c2ccco2)S(=O)(=O)c2cc(OC)ccc2OC)cc1	-19.3
Cc1ccc(S(=O)(=O)c2nc(-c3cccs3)oc2NCc2cccnc2)cc1	-18.3
O=c1cc(C(F)(F)F)nc(SCc2cccc3ccccc23)[nH]1	24
O=C(NCCc1ccccc1F)C1CCC(=O)N(Cc2ccc(Cl)cc2)C1 (centres unmarked)	-32.5
COc1cccc(CN2CCCC(C(=O)c3ccccc3SC)C2)c1O (centres unmarked)	-77.5
Cc1cc(S(=O)(=O)N2CCN=C2c2ccccc2)ccc1F	7.23
CCOC(=O)c1oc2cccc(O)c2c1C	-7.22
COc1ccccc1C(=O)N1CCN(c2cccc(Cl)c2)CC1	0.406
Cc1ccc(Cn2c(Sc3ncccn3)nc3c2c(=O)[nH]c(=O)n3C)cc1	-5.24
COc1ccc(N2CCN(C(=O)Cc3ccc(OC)c(OC)c3)CC2)cc1	6.38
COc1ccccc1OCCSc1ncnc2nc[nH]c12	4.63
COc1ccc(S(=O)(=O)N2CCCC2C(=O)Nc2ccc(C)cc2)cc1 (centres unmarked)	-15.3
COc1ccccc1Nc1nc(N)nc(CSC(=S)N2CCCCC2)n1	0.598
CC1CC(C)CN(CC(O)COC2CC(C)CC(C)(C)C2)C1.Cl (centres unmarked)	-32.3
CCOC(=O)C1(Cc2ccc(Cl)cc2)CCN(C(=O)CCc2cnccn2)CC1	-50
COc1cc(C(=O)NCCCN(C)C)ccc1OCC(=O)Nc1cccc(C(F)(F)F)c1	-59.1
Cl.Nc1nc(N2CCN(C(=O)c3ccco3)CC2)nc2ccccc12	-49.4
CC(C)CC(=O)NC1(C(F)(F)F)C(=O)Nc2c1c(=O)n(C)c(=O)n2C (centres unmarked)	10.5
O=C(CSc1nc(O)c(C2CCCCC2)c(=O)[nH]1)Nc1ccc(F)cc1	22.4
O=C(c1ccco1)c1cn[nH]c1-c1ccc(Cl)cc1O	-8.52
